# Source: PubChem BioAssay (NCI)
# The panel holds about 79,000 compounds, 15% with a hit somewhere; the sample as a whole holds those more often. Unmarked numbers belong to inactive results. Active and inactive are the calls of the source. Rule as the data show it: active = growth inhibition above about 70%; inactive = the rest.
# Legend:
# [1] = NCI Yeast Anticancer Drug Screen. Data for the rad50 strain (AID 155);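 also: 0% = growth of vehicle-only cultures of the same strain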; conditions: S. cerevisiae rad50 strain growth inhibition; at 50.0 µM; active compounds read high
# Summary of the method: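 Vehicle-treated cultures provide the reference for the growth inhibition reported for compound-exposed, repair-deficient yeast.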
# [2] = NCI Yeast Anticancer Drug Screen. Data for the mec2-1 strain (AID 157); conditions: S. cerevisiae mec2-1 strain, at 50.0 µM, active compounds read high
# Summary of the method: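 Vehicle-treated cultures served as reference for growth inhibition of compound-exposed mec2-1 yeast.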
# [3] = NCI Yeast Anticancer Drug Screen. Data for the sgs1 mgt1 strain (AID 161);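 also: 0% = growth of cultures given vehicle only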; conditions: S. cerevisiae sgs1 mgt1 strain, at 50.0 µM, active compounds read high
# Summary of the method: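 Inhibition of yeast growth, normalised to vehicle-treated controls, is reported for a strain bearing genetic alterations in DNA damage repair.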
# [4] = NCI Yeast Anticancer Drug Screen. Data for the cln2 rad14 strain (AID 165);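 also: 0% = growth equal to vehicle treated cultures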; conditions: S. cerevisiae cln2 rad14 strain, at 50.0 µM, active compounds read high
# Summary of the method: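 Each compound was tested on cln2 rad14 yeast. Inhibition of growth was calculated against vehicle-exposed controls.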
# [5] = NCI Yeast Anticancer Drug Screen. Data for the mlh1 rad18 strain (AID 175); conditions: S. cerevisiae mlh1 rad18 strain growth inhibition; at 50.0 µM; active compounds read high
# Summary of the method: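 Vehicle-treated cultures served as the reference for growth inhibition in a yeast strain carrying DNA damage repair alterations exposed to each compound.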
# [6] = NCI Yeast Anticancer Drug Screen. Data for the bub3 strain (AID 167); conditions: S. cerevisiae bub3 mutant strain, at 50.0 µM, active compounds read high
# Summary of the method: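 Mutant yeast screening strain plus compound; vehicle-treated cultures serve as the 0% inhibition reference.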
Compound,growth inhibition [1],growth inhibition [2],growth inhibition [3],growth inhibition [4] [%],growth inhibition [5],growth inhibition [6]
O=C(O)C1(C(=O)O)CC2C3C=CC(C3)C2C1 (configuration not stated),-7.75%,-11.7%,0.35%,-48.8,20.5%,
COC(=O)C(N)CO (configuration not stated),-40.5%,-27%,-39.8%,4.35,-26.1%,-34.8%
CCCCOC(=O)c1cccc(C(=O)OCCCC)n1,-20.9%,-18.9%,-14.1%,-5.6,-22.8%,-11.5%
O=C(c1ccccc1)c1cnc2ccccn12,-2.35%,-2.35%,-3.15%,-15.9,-8.05%,
O=C(Sc1c(-c2ccccc2)c(=O)n(-c2ccccc2)c(=S)n1-c1ccccc1)c1ccc(Cl)cc1,2.75%,3.9%,16.1%,-4.35,12.8%,
Cc1ccc(S(=O)(=O)C2(NC(=O)C3CC3)CC2)cc1,-6.5%,-12.1%,-26.2%,-11.1,-5.7%,
CCOC(O)C(F)(F)C(F)(F)C(F)(F)F (configuration not stated),9.05%,-32.2%,3.5%,20.9,20.1%,
COc1ccc2cc(C(=O)c3ccccc3)c(=O)oc2c1,-0.1%,-20.9%,18.8%,11.1,-13.6%,
O=S(=O)(c1ccc(NC(=S)NCc2ccco2)cc1)N1CCCCC1,46%,5.6%,42.1%,38.3,25.6%,28.9%
CC1/C(=N\Nc2ccc([N+](=O)[O-])cc2[N+](=O)[O-])CCC2C1(C)CCC1C2(C)CCC2(C)C3CC(C)(C)CCC3(C)CCC12C (configuration not stated),-5.8%,-9.1%,9.8%,-16.6,6.25%,
CC(=O)Nc1nc2nccn2c(=O)[nH]1,-5.7%,-3.1%,-6.5%,-28.3,2%,
CCOC(=O)Cc1nnc2n(-c3ccccc3)c(=O)c3ccccc3n12,-23.6%,-15.3%,-21.7%,11.8,-74.2%,-21.9%
O=P1(O)c2ccccc2CSCc2ccccc21,24.4%,-7.35%,-11.8%,-2.8,-31.8%,
CNC(=O)c1ccccc1C(=N)c1ccccc1,-12.6%,-5.4%,-11.2%,-8.05,-8.35%,
CCCN(CCN(CC)CC)C(=O)N(CC)CC,-11%,14.3%,3.2%,-19.1,-17.6%,
COc1ccccc1/C=N/Nc1nnc2c3ccccc3c3ncccc3c2n1,-28.8%,-45.8%,-22.5%,-10.8,-34%,
CCN(CC)CC(C)(C)C(O)c1ccc(OC)c2ccccc12 (configuration not stated),-6.15%,7.3%,17.9%,-26.8,8.8%,9.45%
CCOC(=O)/C(N=O)=C(/C)O,13.8%,5.9%,4.8%,-7.95,11.3%,
NC(N)=NS(=O)(=O)c1ccc(Nc2c3ccccc3nc3c(C(=O)Nc4ccc(S(N)(=O)=O)cc4)ccc(Cl)c23)cc1,-8.55%,-2.1%,-2.75%,29.8,7.85%,
CCCNC(=O)c1nc(SC)sc1NC(=O)c1ccccc1,10.3%,3.5%,-50.1%,17.6,10.9%,
COC(=O)[C@H](Cc1ccccc1)NP(=O)(OCCC#N)OCC1OC(n2cc(C)c(=O)[nH]c2=O)CC1N=[N+]=[N-] (some centres not stated),0.95%,-13.1%,-19.3%,-20,-35.8%,
C[C@@]1(CO)CCc2c(c3ccccc3oc2=O)O1,2.2%,6.45%,9.55%,8,-6.35%,
COc1ccc(COCc2ccc(OC)cc2)cc1,4.55%,-10.6%,8.7%,-66.5,12.7%,

Compound,growth inhibition [1],growth inhibition [2],growth inhibition [3],growth inhibition [4] [%],growth inhibition [5],growth inhibition [6]
OC1CC2COCC2CC1O (configuration not stated),22.6%,1.7%,11.1%,6.9,10%,
CCOc1cc(/C=C2/C=C(c3ccc(OC)cc3)OC2=O)ccc1O,-13.9%,0.5%,4.5%,-19.1,-0.7%,
Cc1ccc(S(=O)(=O)[N-]C2C(=O)c3ccccc3C(=O)C2[n+]2cccc(C(N)=O)c2)cc1 (configuration not stated),-1.75%,2%,9.5%,4.55,-38.8%,8.8%
O=CC(=O)c1ccc(F)cc1,-20.2%,-10%,-0.15%,-15.2,2%,
Cc1ccc(S(=O)(=O)N(C)C)cc1NC1=NCCO1,-2.55%,5.75%,7.85%,-40.4,-2.6%,
O=C(O)c1cc2oc3ccccc3c2cc1O,2.4%,-7.5%,18.6%,4.4,23.3%,
CC(=O)OCCOCCCl,-12.8%,20.2%,1.5%,-13.3,12.1%,
C[N+](C)(N)CCS(N)(=O)=O,0.15%,-9.8%,5.6%,-22.4,0.5%,
Cn1ccc2c3ccsc3ccc21,21.8%,6.35%,4.55%,-5.5,1.05%,
N#CC1(c2ccccc2)C(c2ccccc2)=C1c1ccccc1,1.75%,5.15%,2.25%,-4.55,-8.95%,8.7%
O=C1C(NS(=O)(=O)c2ccccc2)=C(N(Cc2ccccc2)Cc2ccccc2)C(=O)c2ccccc21,9.1%,7.4%,26.1%,2.1,-6.75%,
CC(C)[C@@H]1CC[C@@H](C)C[C@H]1N,-16.7%,7.8%,-8.85%,-35.5,-11.2%,
O=C1OC(c2ccccc2)=N/C1=C\c1ccco1,-2.95%,-19.3%,-24.4%,19.6,23.6%,
CCSSC12CCCN1C(=O)C1CCCN1C2=O (configuration not stated),49%,40.9%,9.4%,-40,20.4%,
CC(NCc1c(O)ccc2c(-c3ccccc3)cc(=O)oc12)C(=O)O (configuration not stated),-39.4%,-19.1%,-32.6%,4.35,-14.8%,
O=C1NC(=Nc2ccccc2Cl)SC1C(=O)Nc1ccc([N+](=O)[O-])cc1[N+](=O)[O-] (configuration not stated),8.1%,7.85%,-34.4%,-28.6,-12.1%,
CC(Cc1ccco1)(C(=O)O)C(=O)O,11.8%,16.3%,-14.8%,-1.3,-11.6%,
C=CCOC(C)OCC=C,17.9%,7.9%,-1.35%,,-0.15%,13.3%
Cc1ccc(-c2oc(-c3ccc(C)cc3)c3cc(C)c(C)cc23)cc1,4.8%,13.5%,-6.7%,,-4.6%,-8.6%
COc1ccc2c(NCCCCCCNc3c4ccccc4nc4cc(OC)ccc34)c3ccccc3nc2c1,89.9% (active),91.6% (active),92.5% (active),,89.7% (active),91.5% (active)
O=C1C(c2ccccc2)=C(c2ccccc2)c2ccccc21,-8.2%,19.6%,21%,,14.4%,32%
NC(=O)C(N)CC(=O)O (configuration not stated),6.15%,-5.9%,-3.1%,,11.1%,6.5%
